Experimental data as given in PubChem BioAssay AID1159580 (chemical genetic matrix, 2015).
Screen size: about 5,500 compounds; about 2,000 (36%) were called active. About 18% were inconclusive and are not listed. Cut-off read from the data, not from the text of the source: active = normalized growth mostly below about 0.91 (no sharp cut-off); inconclusive = no clear call, values can overlap the other calls; inactive = mostly above about 0.92. Some of the results follow.

Experiment: chemical genetic growth profiling, strain panel (AID 1159580);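 note: tested at 20 µM; growth read once vehicle control cultures reached saturation at 30 °C; 1 = growth at the plate median or of vehicle wells; lower values mean less growth of the strain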
Conditions: S. cerevisiae deletion strains, growth OD
[1] = locus YAR019C, strain CDC15, stronger effect = lower value
[2] = locus YBL105C, strain PKC1, stronger effect = lower value
[3] = locus YBR135W, strain CKS1, stronger effect = lower value
[4] = locus YBR136W, strain MEC1, stronger effect = lower value
[5] = locus YBR160W, strain CDC28, stronger effect = lower value
[6] = locus YDL017W, strain CDC7, stronger effect = lower value
[7] = locus YDL028C, strain MPS1, stronger effect = lower value
[8] = locus YDL101C, strain DUN1, stronger effect = lower value
[9] = locus YDL108W, strain KIN28, stronger effect = lower value
[10] = locus YDL132W, strain cdc53, stronger effect = lower value
[11] = locus YDL214C, strain PRR2, stronger effect = lower value
[12] = locus YDR052C, strain DBF4, stronger effect = lower value
[13] = locus YDR054C, strain cdc34, stronger effect = lower value
[14] = locus YDR226W, strain ADK1, stronger effect = lower value
[15] = locus YDR477W, strain SNF1, stronger effect = lower value
[16] = locus YER123W, strain YCK3, stronger effect = lower value
[17] = locus YER133W, strain GLC7, stronger effect = lower value
[18] = locus YFL009W, strain cdc4, stronger effect = lower value
[19] = locus YFL029C, strain CAK1, stronger effect = lower value
[20] = locus YFR003C, strain YPI1, stronger effect = lower value
[21] = locus YFR019W, strain FAB1, stronger effect = lower value
[22] = locus YFR028C, strain CDC14, stronger effect = lower value
[23] = locus YGR040W, strain KSS1, stronger effect = lower value
[24] = locus YGR052W, strain FMP48, stronger effect = lower value
[25] = locus YGR092W, strain DBF2, stronger effect = lower value
[26] = locus YHR030C, strain SLT2, stronger effect = lower value
[27] = locus YHR079C, strain IRE1, stronger effect = lower value
[28] = locus YHR082C, strain KSP1, stronger effect = lower value
[29] = locus YHR205W, strain SCH9, stronger effect = lower value
[30] = locus YIL147C, strain SLN1, stronger effect = lower value
[31] = locus YJL095W, strain BCK1, stronger effect = lower value
[32] = locus YJL128C, strain PBS2, stronger effect = lower value
[33] = locus YJL157C, strain FAR1, stronger effect = lower value
[34] = locus YJR016C, strain ILV3, stronger effect = lower value
[35] = locus YJR066W, strain TOR1 (second series), stronger effect = lower value
[36] = locus YJR066W, strain TOR1, stronger effect = lower value
[37] = locus YKL048C, strain ELM1, stronger effect = lower value
[38] = locus YKL067W, strain YNK1, stronger effect = lower value
[39] = locus YKL101W, strain HSL1, stronger effect = lower value
[40] = locus YKL193C, strain SDS22, stronger effect = lower value
[41] = locus YKL203C, strain TOR2, stronger effect = lower value
[42] = locus YLR113W, strain HOG1, stronger effect = lower value
[43] = locus YLR133W, strain CKI1, stronger effect = lower value
[44] = locus YLR403W, strain SFP1, stronger effect = lower value
[45] = locus YML070W, strain DAK1, stronger effect = lower value
[46] = locus YMR001C, strain CDC5, stronger effect = lower value
[47] = locus YMR205C, strain PFK2 (second series), stronger effect = lower value
[48] = locus YMR277W, strain FCP1, stronger effect = lower value
[49] = locus YNL006W, strain LST8, stronger effect = lower value
[50] = locus YNL020C, strain ARK1, stronger effect = lower value
[51] = locus YNL161W, strain CBK1, stronger effect = lower value
[52] = locus YNL183C, strain NPR1, stronger effect = lower value
[53] = locus YNL207W, strain RIO2, stronger effect = lower value
[54] = locus YNL222W, strain SSU72, stronger effect = lower value
[55] = locus YNL307C, strain MCK1 (second series), stronger effect = lower value
[56] = locus YOL078W, strain AVO1, stronger effect = lower value
[57] = locus YOL136C, strain PFK27, stronger effect = lower value
[58] = locus YOR061W, strain CKA2, stronger effect = lower value
[59] = locus YOR119C, strain RIO1, stronger effect = lower value
[60] = locus YOR231W, strain MKK1, stronger effect = lower value
[61] = locus YOR329C, strain SCD5, stronger effect = lower value
[62] = locus YPL031C, strain PHO85, stronger effect = lower value
[63] = locus YPL153C, strain RAD53, stronger effect = lower value
[64] = locus YPL204W, strain HRR25, stronger effect = lower value
[65] = locus YPL209C, strain IPL1, stronger effect = lower value
[66] = locus YPL256C, strain CLN2, stronger effect = lower value
[67] = locus YPR025C, strain CCL1, stronger effect = lower value
[68] = locus YPR106W, strain ISR1, stronger effect = lower value
[69] = locus YPR111W, strain DBF20, stronger effect = lower value
[70] = strain NNK1, stronger effect = lower value
[71] = strain TSCII, stronger effect = lower value

Measured: normalized growth

Cc1cc(Cl)ccc1NNC(=O)c1sccc1Cl
inactive: [1] 0.892 | [2] 0.912 | [3] 0.908 | [4] 0.9 | [5] 0.913 | [6] 0.915 | [7] 0.912 | [9] 0.907 | [10] 0.928 | [11] 0.869 | [13] 0.882 | [15] 0.861 | [16] 0.787 | [17] 0.794 | [18] 0.893 | [19] 0.883 | [20] 0.911 | [21] 0.907 | [22] 0.894 | [23] 0.861 | [24] 0.861 | [25] 0.7 | [27] 0.859 | [28] 0.884 | [29] 0.878 | [30] 0.913 | [32] 0.89 | [33] 0.864 | [35] 0.874 | [36] 0.835 | [37] 0.872 | [38] 0.861 | [39] 0.917 | [40] 0.893 | [41] 0.912 | [43] 0.878 | [44] 0.831 | [45] 0.836 | [46] 0.894 | [47] 0.844 | [48] 0.905 | [50] 0.885 | [52] 0.858 | [53] 0.9 | [54] 0.896 | [55] 0.811 | [56] 0.888 | [57] 0.84 | [58] 0.876 | [59] 0.91 | [60] 0.823 | [61] 0.909 | [62] 0.861 | [63] 0.803 | [64] 0.822 | [67] 0.902 | [68] 0.903 | [69] 0.882 | [70] 0.897
active: [8] 0.907 | [12] 0.898 | [14] 0.894 | [26] 0.152 | [31] 0.194 | [34] 0.898 | [42] 0.779 | [49] 0.898 | [51] 0.89 | [65] 0.899 | [66] 0.803 | [71] 0.878

O=C(NNc1ccc(F)cc1F)c1sccc1Cl
active: [42] 0.858
inactive: [1] 0.974 | [2] 0.96 | [3] 0.978 | [4] 0.971 | [5] 0.971 | [6] 0.968 | [7] 0.975 | [8] 0.961 | [9] 0.977 | [10] 0.969 | [11] 0.924 | [12] 0.971 | [13] 0.957 | [14] 0.968 | [15] 0.927 | [16] 0.841 | [17] 0.952 | [18] 0.975 | [19] 0.962 | [20] 0.978 | [21] 0.916 | [22] 0.977 | [23] 0.912 | [24] 1 | [25] 0.879 | [26] 0.903 | [27] 0.96 | [28] 0.987 | [29] 0.925 | [30] 0.968 | [31] 0.939 | [32] 0.967 | [33] 0.926 | [34] 0.976 | [35] 0.86 | [36] 1.01 | [37] 0.927 | [38] 0.952 | [39] 0.913 | [40] 0.976 | [41] 0.985 | [43] 0.926 | [44] 0.917 | [45] 0.904 | [46] 0.974 | [47] 0.963 | [48] 0.984 | [49] 0.989 | [50] 0.939 | [51] 0.974 | [52] 0.956 | [53] 0.975 | [54] 0.975 | [55] 0.858 | [56] 0.968 | [57] 0.908 | [58] 0.83 | [59] 0.994 | [60] 0.914 | [61] 0.97 | [62] 0.944 | [63] 0.92 | [64] 0.914 | [65] 0.967 | [66] 0.894 | [67] 0.978 | [68] 0.957 | [69] 0.953 | [70] 0.967 | [71] 0.97

Cc1cc(Cl)ccc1NNC(=O)c1sccc1Br
inactive: [1] 0.928 | [2] 0.925 | [3] 0.927 | [4] 0.921 | [5] 0.918 | [6] 0.928 | [7] 0.929 | [8] 0.917 | [9] 0.932 | [10] 0.918 | [11] 0.872 | [12] 0.931 | [13] 0.908 | [14] 0.922 | [15] 0.871 | [16] 0.81 | [17] 0.851 | [18] 0.925 | [19] 0.921 | [20] 0.924 | [21] 0.895 | [22] 0.924 | [23] 0.844 | [24] 0.908 | [25] 0.784 | [27] 0.862 | [28] 0.879 | [29] 0.844 | [30] 0.928 | [31] 0.714 | [32] 0.895 | [33] 0.85 | [34] 0.935 | [35] 0.862 | [36] 0.886 | [37] 0.896 | [38] 0.873 | [39] 0.872 | [40] 0.92 | [41] 0.921 | [43] 0.849 | [44] 0.838 | [45] 0.842 | [46] 0.918 | [47] 0.87 | [48] 0.921 | [49] 0.925 | [50] 0.862 | [51] 0.923 | [52] 0.851 | [53] 0.906 | [54] 0.925 | [55] 0.785 | [56] 0.916 | [57] 0.825 | [58] 0.868 | [59] 0.92 | [60] 0.824 | [61] 0.913 | [62] 0.867 | [63] 0.855 | [64] 0.838 | [65] 0.911 | [67] 0.925 | [68] 0.912 | [69] 0.919 | [70] 0.915 | [71] 0.92
active: [26] 0.489 | [42] 0.715 | [66] 0.793
